Where “and” joins values, the source holds several entries; their conditions need not be identical. Equal values may be shown once.
Key:
[1] = target: MAP/microtubule affinity-regulating kinase 3 (Homo sapiens) (UniProt P27448); settings: at 1 µM;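 further: reported values are averaged percent inhibition of MARK3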
[2] = target: T1, MAP/microtubule affinity-regulating kinase 4 (Homo sapiens) (UniProt Q96L34); settings: at 0.1 µM
T1 sequence (whole entry): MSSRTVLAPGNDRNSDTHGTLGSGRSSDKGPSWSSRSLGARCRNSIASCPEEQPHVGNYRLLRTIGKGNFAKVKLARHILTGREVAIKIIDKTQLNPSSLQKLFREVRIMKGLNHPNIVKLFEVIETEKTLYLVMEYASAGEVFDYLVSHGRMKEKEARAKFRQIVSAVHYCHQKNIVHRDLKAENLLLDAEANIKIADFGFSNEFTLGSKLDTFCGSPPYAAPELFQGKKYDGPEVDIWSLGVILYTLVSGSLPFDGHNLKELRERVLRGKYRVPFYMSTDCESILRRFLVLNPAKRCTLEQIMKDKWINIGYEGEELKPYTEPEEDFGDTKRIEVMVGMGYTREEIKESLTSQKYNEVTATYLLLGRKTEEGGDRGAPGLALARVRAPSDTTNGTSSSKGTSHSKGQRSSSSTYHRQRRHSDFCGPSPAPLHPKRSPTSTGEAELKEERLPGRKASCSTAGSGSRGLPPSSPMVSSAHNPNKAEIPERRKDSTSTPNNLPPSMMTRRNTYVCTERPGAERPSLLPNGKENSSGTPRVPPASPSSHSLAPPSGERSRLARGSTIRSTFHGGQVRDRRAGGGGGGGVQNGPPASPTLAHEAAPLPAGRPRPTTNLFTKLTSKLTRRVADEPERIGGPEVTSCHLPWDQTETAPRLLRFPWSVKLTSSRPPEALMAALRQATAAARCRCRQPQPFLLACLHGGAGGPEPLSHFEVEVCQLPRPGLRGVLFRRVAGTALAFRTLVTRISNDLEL

[3] = target: T1, MAP/microtubule affinity-regulating kinase 4 (Homo sapiens); settings: at 1 µM
[4] = target: Maternal embryonic leucine zipper kinase (Homo sapiens) (UniProt Q14680); settings: at 0.1 µM
Sequence of Maternal embryonic leucine zipper kinase (Homo sapiens) (Q14680 whole entry, looked up): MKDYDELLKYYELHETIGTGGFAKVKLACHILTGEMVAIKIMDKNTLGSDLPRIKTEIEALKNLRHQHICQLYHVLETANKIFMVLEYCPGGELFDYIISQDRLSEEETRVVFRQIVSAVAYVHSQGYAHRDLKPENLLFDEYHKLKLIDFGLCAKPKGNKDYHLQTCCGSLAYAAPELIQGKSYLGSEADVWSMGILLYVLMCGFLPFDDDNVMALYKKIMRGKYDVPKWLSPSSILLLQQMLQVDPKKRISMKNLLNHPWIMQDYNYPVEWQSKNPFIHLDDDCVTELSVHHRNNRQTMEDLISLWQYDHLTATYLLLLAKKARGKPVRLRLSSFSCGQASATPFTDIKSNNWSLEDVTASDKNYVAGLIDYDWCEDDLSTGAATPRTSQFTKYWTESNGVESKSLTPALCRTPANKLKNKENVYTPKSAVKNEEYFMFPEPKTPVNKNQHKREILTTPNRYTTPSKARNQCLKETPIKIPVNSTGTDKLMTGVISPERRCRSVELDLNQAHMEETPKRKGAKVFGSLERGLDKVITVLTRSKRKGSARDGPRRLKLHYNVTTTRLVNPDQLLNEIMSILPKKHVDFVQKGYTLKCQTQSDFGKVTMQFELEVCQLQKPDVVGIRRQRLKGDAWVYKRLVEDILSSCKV

[5] = target: Maternal embryonic leucine zipper kinase (Homo sapiens) (UniProt Q14680); settings: at 1 µM
[6] = target: MAP kinase-interacting serine/threonine-protein kinase 1 (Homo sapiens) (UniProt Q9BUB5); settings: at 0.1 µM
Sequence of MAP kinase-interacting serine/threonine-protein kinase 1 (Homo sapiens) (Q9BUB5 whole entry, looked up): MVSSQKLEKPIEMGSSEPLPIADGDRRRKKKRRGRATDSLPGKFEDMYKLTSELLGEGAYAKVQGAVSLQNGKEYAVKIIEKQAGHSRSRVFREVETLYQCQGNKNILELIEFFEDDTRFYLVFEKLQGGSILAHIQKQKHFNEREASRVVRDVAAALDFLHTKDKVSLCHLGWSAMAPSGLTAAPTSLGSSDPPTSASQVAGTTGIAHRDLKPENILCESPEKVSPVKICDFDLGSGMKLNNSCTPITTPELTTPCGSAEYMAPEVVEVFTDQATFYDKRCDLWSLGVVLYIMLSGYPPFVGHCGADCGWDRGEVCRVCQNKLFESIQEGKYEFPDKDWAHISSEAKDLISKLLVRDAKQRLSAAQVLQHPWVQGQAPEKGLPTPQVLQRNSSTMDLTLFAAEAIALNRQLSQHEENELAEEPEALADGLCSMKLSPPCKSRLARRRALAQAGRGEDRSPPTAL

[7] = target: MAP kinase-interacting serine/threonine-protein kinase 1 (Homo sapiens) (UniProt Q9BUB5); settings: at 1 µM
[8] = target: MAP kinase-interacting serine/threonine-protein kinase 2 (Homo sapiens) (UniProt Q9HBH9); settings: at 0.1 µM
Sequence of MAP kinase-interacting serine/threonine-protein kinase 2 (Homo sapiens) (Q9HBH9 whole entry, looked up): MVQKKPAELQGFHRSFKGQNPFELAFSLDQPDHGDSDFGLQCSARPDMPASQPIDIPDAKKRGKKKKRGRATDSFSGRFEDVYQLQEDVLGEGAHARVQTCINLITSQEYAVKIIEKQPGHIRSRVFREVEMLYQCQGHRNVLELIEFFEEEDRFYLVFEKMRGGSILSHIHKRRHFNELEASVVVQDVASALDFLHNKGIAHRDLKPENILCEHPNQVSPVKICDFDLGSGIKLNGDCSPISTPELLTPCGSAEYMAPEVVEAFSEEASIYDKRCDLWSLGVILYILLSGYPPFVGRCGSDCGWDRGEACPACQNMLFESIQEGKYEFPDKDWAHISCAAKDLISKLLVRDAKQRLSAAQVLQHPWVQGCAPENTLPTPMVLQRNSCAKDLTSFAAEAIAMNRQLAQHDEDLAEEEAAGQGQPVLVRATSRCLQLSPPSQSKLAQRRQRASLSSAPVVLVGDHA

[9] = target: MAP kinase-interacting serine/threonine-protein kinase 2 (Homo sapiens) (UniProt Q9HBH9); settings: at 1 µM
[10] = target: Serine/threonine-protein kinase MARK2 (Homo sapiens) (UniProt Q7KZI7); settings: at 0.1 µM;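 further: mean percent inhibition of PAR-1Balpha kinase activity, reported from the GSK PKIS screen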
Sequence of Serine/threonine-protein kinase MARK2 (Homo sapiens) (Q7KZI7 whole entry): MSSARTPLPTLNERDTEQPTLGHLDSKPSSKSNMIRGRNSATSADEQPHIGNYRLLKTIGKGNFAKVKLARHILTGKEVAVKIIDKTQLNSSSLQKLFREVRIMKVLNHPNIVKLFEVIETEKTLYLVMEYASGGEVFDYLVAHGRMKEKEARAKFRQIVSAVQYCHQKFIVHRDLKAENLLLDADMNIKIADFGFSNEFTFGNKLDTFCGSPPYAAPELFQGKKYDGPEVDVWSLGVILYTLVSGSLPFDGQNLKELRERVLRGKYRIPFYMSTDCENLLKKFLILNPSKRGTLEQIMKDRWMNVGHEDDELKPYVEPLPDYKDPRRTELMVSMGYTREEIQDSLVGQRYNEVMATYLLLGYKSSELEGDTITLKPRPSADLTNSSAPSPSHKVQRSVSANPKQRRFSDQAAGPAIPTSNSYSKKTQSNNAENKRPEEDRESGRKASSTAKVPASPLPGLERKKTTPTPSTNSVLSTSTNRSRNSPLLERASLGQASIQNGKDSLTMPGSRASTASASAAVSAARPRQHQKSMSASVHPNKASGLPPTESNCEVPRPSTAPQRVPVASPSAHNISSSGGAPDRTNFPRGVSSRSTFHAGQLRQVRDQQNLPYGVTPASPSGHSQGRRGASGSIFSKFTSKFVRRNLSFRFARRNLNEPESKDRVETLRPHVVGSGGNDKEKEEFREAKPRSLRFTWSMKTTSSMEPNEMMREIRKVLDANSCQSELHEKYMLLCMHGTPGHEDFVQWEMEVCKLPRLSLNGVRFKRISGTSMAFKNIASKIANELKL

Sequence of MAP/microtubule affinity-regulating kinase 3 (Homo sapiens) (P27448 whole entry, looked up): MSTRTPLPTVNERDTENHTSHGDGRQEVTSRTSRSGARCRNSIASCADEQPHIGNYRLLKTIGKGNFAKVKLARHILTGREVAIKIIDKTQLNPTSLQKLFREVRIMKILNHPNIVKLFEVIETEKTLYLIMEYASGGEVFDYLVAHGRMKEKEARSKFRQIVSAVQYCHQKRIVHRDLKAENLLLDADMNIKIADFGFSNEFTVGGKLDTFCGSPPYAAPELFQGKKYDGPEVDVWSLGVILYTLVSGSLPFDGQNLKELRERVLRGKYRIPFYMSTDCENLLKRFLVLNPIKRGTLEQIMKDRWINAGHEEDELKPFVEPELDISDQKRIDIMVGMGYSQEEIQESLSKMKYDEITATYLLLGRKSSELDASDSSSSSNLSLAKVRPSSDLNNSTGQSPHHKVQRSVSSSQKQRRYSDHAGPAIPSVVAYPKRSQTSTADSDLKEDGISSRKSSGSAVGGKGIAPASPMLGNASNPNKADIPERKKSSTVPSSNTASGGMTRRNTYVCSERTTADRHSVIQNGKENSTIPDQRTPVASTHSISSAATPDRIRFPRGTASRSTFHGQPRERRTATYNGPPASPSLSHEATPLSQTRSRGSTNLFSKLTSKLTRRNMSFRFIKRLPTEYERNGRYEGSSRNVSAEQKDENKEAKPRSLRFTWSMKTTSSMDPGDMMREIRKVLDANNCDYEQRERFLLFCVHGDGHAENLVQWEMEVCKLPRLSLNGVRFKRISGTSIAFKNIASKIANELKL

Structure (SMILES)	inhibition [1]	inhibition [2]	inhibition [3]	inhibition [4]	inhibition [5]	inhibition [6]	inhibition [7]	inhibition [8]	inhibition [9]	inhibition [10]
COc1cccc(-n2ncc3c(N/N=C/c4ccc(C(=O)NCCN(C)C)cc4)ncnc32)c1	18.4%	2.02%	16.8%	2.38%	11.5%	39.4%	72.9%	28.7%	67.5%	1.55%
CN1CCC(n2cnc(-c3ccc(F)cc3)c2-c2ccnc(NCCO)n2)CC1	6.04%	0.86%	2.05%	2.15%	5.49%	4.71%	15.9%	2.63%	8.42%	-0.26%
Nc1ncnc2occ(-c3ccc(NC(=O)Nc4cc(C(F)(F)F)ccc4F)cc3)c12	2.97% and -0.26%	0.43% and 1.7%	2.95% and 1.13%	-6.51% and -4.36%	–	6.91% and 2.48%	30% and 16.5%	7.71% and 2.55%	40.3% and 28.8%	-0.86% and -0.02%
CS(=O)(=O)CCNCc1ccoc1-c1ccc2ncnc(Nc3ccc(OCc4ccccc4)cc3)c2c1	-1.52%	-0.56%	-0.4%	-0.71%	-0.61%	2%	4.19%	0.34%	5.82%	-1.43%
CS(=O)(=O)Nc1ccc(-c2ccc3c(NC(=O)C4CC4)n[nH]c3c2)cc1	0.81%	2.19%	2.82%	2.17%	3.47%	2.36%	2.11%	1.69%	1.32%	-0.79%
CS(=O)(=O)Nc1ccc(-c2cc(-c3ccccc3)cc(C(N)=O)c2N)cc1	0.12%	0.69%	0.98%	3.07%	7.77%	1.45%	4.03%	-0.47%	3.27%	-0.25%
COc1c(C(N)=O)cc(-c2ccc(Cl)cc2)cc1-c1ccc(S(N)(=O)=O)cc1	2.07%	0.45%	1.37%	6.28%	14.6%	3.66%	11.2%	2.02%	5.44%	1.8%
NC(=O)c1ccc2c(-c3ccnc(NCCCO)n3)c(-c3ccc(F)cc3)nn2c1	21.9%	1.93%	2.67%	6.11%	6.85%	4.56%	13.4%	3.16%	7.35%	1.93%
COc1cc2c(cc1Nc1nc(Nc3cccc(F)c3C(N)=O)c3cc[nH]c3n1)N(C(=O)CN1CCN(C(C)C)CC1)CC2	3.29%	0.59%	2.06%	2.86%	18.4%	1.4%	1.42%	1.33%	4.51%	0.26%
COc1cc(Nc2ncc(-c3ccccc3)o2)cc(OC)c1	2.48%	1.86%	3.56%	4.58%	5.97%	3.84%	10.8%	1.3%	12.4%	-1.15%
CN1CCN(Cc2ccc(-c3cc4ncnc(Nc5ccc(OCc6cccc(F)c6)c(Cl)c5)c4s3)o2)CC1	2.84% and 0.44%	1.62% and 1.87%	3.52% and 3.32%	4.83% and 3.2%	6.62% and 9.42%	3.21% and 7.2%	18.6% and 22%	-0.2% and 3.49%	9.13% and 14.2%	0.8% and 0.26%
CN(C)CCNC(=O)Nc1ccc(N(C)c2ccnc(Nc3ccc(CS(C)(=O)=O)cc3)n2)cc1	6.62%	1.9%	8.9%	4.26%	16.1%	1.51%	3.79%	0.95%	5.14%	2.5%
Cc1c2ccc(N(C)c3ccnc(Nc4cccc(S(N)(=O)=O)c4)n3)cc2nn1C	5.76%	2.63%	5.35%	3.62%	3.67%	1.23%	4.05%	-0.12%	3.7%	1.14%
NS(=O)(=O)c1ccc(N/N=C2\C(=O)Nc3cccc(CCc4ccncc4)c32)cc1	3.11%	2.47%	4.28%	4.76%	34.7%	1.05%	0.27%	0.14%	1.83%	0.98%
CNC(=O)c1cncc(/C=C/c2ccccc2C)c1	6.03%	1.26%	3.49%	1.3%	4.29%	4.95%	29.4%	2.12%	14.9%	1.19%
Nc1nonc1-c1nc2cnccc2n1C1CC1	22.6% and 19%	3.74% and 2.4%	11% and 8.22%	10.2% and 12.6%	66.9% and 71.4%	3.95% and 1.61%	9.32% and 10.2%	4.37% and 1.55%	18.2% and 15.1%	3.55% and -0.71%
Cn1c(-c2nonc2N)nc2cnccc21	9.08%	1.25%	3.94%	7.95%	22.1%	3.39%	7.55%	2.67%	16.9%	0.44%
O=C1Nc2ccccc2/C1=C1\CCc2cc(O)ccc21	40.1%	7.29%	33.1%	11.1%	56.8%	3.12%	7.84%	2.73%	15.9%	5.04%
COc1cccc(Nc2nccc(-c3cnn4ncccc34)n2)c1	29.6%	0.65%	17.3%	5.16%	52.3%	2.14%	11.3%	3.27%	22.7%	1.23%
CS(=O)(=O)CCNCc1ccc(-c2ccc3ncnc(Nc4ccc(OCc5cccc(C(F)(F)F)c5)cc4)c3c2)o1	3.96%	1.47%	2.54%	3.5%	11.4%	2.34%	6.48%	0.53%	5.47%	0.72%
COC(=O)Nc1nc2ccc(Oc3ccc(NC(=O)Nc4cc(C(F)(F)F)ccc4F)cc3)cc2s1	-0.18%	-0.51%	0.37%	1.63%	3.51%	4.79%	15.7%	2.41%	7.88%	-8.34%
c1ccc(-c2n[nH]cc2-c2ccnc(-c3ccc(OCCn4ccnc4)cc3)c2)nc1	6.87%	1.49%	3.83%	2.12%	27.2%	0.75%	5.94%	0.5%	7.2%	-0.46%
Fc1ccc(Nc2nccc(-c3c(-c4ccc(C(F)(F)F)cc4)nn4ncccc34)n2)cc1F	3.91%	1.29%	2.56%	1.38%	3.78%	2.72%	2.85%	0.89%	2.32%	-0.1%

Source: ChEMBL document CHEMBL1961873, “Compounds: GSK PKIS; Assays: Nanosyn kinase panel” (2012)
